From the supplement of paper PMC10338343
± gives the standard deviation. In all, about 8,200 sequences were measured (“pre-steady-state target cleavage rate”: median about 0.024, highest 2% from about 1.3 on). The sample holds the highest values, similar sequences and a random draw of the others, so the mix is not that of the screen.

System: MIWI (PIWIL1) piRISC loaded with L1MC piRNA (30 nt)
Assay: pre-steady-state target cleavage rate (min^-1); MIWI and MILI are mouse PIWI proteins and EfPiwi is from a freshwater sponge; tags in brackets are library labels; higher = faster piRNA-guided slicing of the target
Conditions: guide: L1MC piRNA 5'p-UAACUAAAUACUAUGCAAGCUGUAGGUCCU
Method in brief: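 In HEPES–potassium acetate buffer at 33 °C, […] transcribed, DNA-blocked target RNA library was mixed with 1 nM active affinity-purified piRISC carrying one synthetic guide, with or without 500 nM GTSF1 partner protein, for 0–8 or 0–960 min. Uncleaved targets were sequenced and normalised to depth and to weakly complementary targets; three trials were pooled and k3 was capped at 0.0001 min^-1. The pre-steady-state cleavage rate followed from a burst-and-steady-state fit.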

[1] = auxiliary factor: 500 nM mouse GTSF1
[2] = auxiliary factor: none (no GTSF1)
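Note: 1 nM active piRISC with 0.1 nM target library at 33 °C single turnover.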

Sequence | pre-steady-state target cleavage rate [1] | pre-steady-state target cleavage rate [2]
UCCUGGAAGAGCUUGCUUAGUAUUUAGUUA | 0.761 ± 0.051 | 0.0227 ± 0.0089
UCCUCCUACAGCUUGGCAUAGUAUUUAGUUA | 0.831 ± 0.11 | 0.0114 ± 0.0021
AGGACCUACAGCCUGCAUAGUAUUUAGUUA | 1.51 ± 0.063 | 0.0892 ± 0.017
UCCUGCUACAGCUUGCAUUCUAUUUACAAA | 0.0158 ± 0.0068 | 
UCCUCGAACAGCUUGCAUAGUAUUUAGUUA | 1.39 ± 0.039 | 0.0825 ± 0.015
UCCUGGAUGUGCUUGACAUAGUAUUUAGUUA | 0.0551 ± 0.0082 | 
ACGGACCUACAGCUUGCAUAGUAUUUAGUUA | 1.24 ± 0.072 | 0.0796 ± 0.016
UCCACCAACUGCUUGCAUAGUAUUUAGUUA | 0.828 ± 0.036 | 0.0532 ± 0.0097
UCCUGGAUGAGCUUGCAUAGUAUAUACAAA | 0.00918 ± 0.0054 | 
UCGUCCUACUGCUUGCAUAGUAUUUAGUUA | 1.14 ± 0.048 | 0.0572 ± 0.0094
UCGACCUACAGCUUGCAUAGUAUUUUGUUA | 0.921 ± 0.043 | 0.0471 ± 0.0091
UCCUGGAUGUCCUUGCAUAGUUUUUACUUA | 0.00583 ± 0.0041 | 
UGGACCUACAGCUUGGAUAGUAUUUAGAUA | 0.427 ± 0.05 | 0.0235 ± 0.0046
UCCUCCUUCAGCUAGCAUAGUAUUUAGUUA | 0.78 ± 0.032 | 0.0147 ± 0.0034
UCCACGAUCAGCUUGCAUAGUAUUUAGUUA | 1.55 ± 0.058 | 0.0711 ± 0.013
UCGACCUACAGCUUGCAAAGUAUAUAGUUA | 0.855 ± 0.055 | 0.0157 ± 0.0033
UCCUGGAUGUCGAACGUAAGUAUUUAGUAUA | < 0.0001 | 
AGGCCCUACAGCUUGCAUAGUAUUUAGUUA | 1.15 ± 0.058 | 0.115 ± 0.018
UCCUCCUACUGCUUGGAUAGUAUUUAGUUA | 1.21 ± 0.04 | 0.0517 ± 0.0073
UCCACCUACAGCUUGCAUAGUAUUUAGUUG [g2:g27:cont:t1G] | 0.399 ± 0.047 | 0.0371 ± 0.0065
UCCUGGAUGAGCUUGCAUAGUAAUUAGAAA | 0.0194 ± 0.0086 | 
AGGACCUACAGCUUGCAUAGUAUUUAGUUU [g2:g30:cont:t1U] | 1.64 ± 0.079 | 0.165 ± 0.036

Sequence | pre-steady-state target cleavage rate [1] | pre-steady-state target cleavage rate [2]
AGGACCUACAGCUUGGAUAGUAUUUACUUA | 0.478 ± 0.054 | 0.0287 ± 0.0043
UCCUGGAUGUCGAACCAUUGUAUAUAGUUA | < 0.0001 | 
UCCUGGUACAGCUUGCAUAGUAUUUAGCUA | 0.00692 ± 0.0039 | 
UCCUCCUCACAGCUUGCAUAGUAUUUAGUUA | 1.49 ± 0.064 | 0.0662 ± 0.014
AAGGACCUACAGCUUGCAUAGUAUUUAGUUA | 1.29 ± 0.071 | 0.0755 ± 0.014
UCGACCUACAGCUUGCAUAGUAUUUAGUUA [g2:g28:cont:t1A] | 1.56 ± 0.056 | 0.0936 ± 0.017
AGGACCUACAGCAUGCUUAGUAUUUAGUUA | 0.977 ± 0.058 | 0.0155 ± 0.0029
UCCUGGAACAGCUUGCAUAGUAUUUAGUUA [g2:g23:cont:t1A] | 1.18 ± 0.034 | 0.0833 ± 0.014
UCGACCUACAGCUUGCAUACAAUUUAGUUA | 0.0219 ± 0.0076 | 0.00334 ± 0.0025
UCCUGCUACAGCAUGGAUAGUAUUUAGUUA | 1.13 ± 0.15 | 0.015 ± 0.0025
UCCUCCAUGAGCUUGCAUAGUAUUUAGUAA | 0.471 ± 0.029 | 0.0262 ± 0.0057
UCCUGGAUGUGCUUGCAUAGUAUUUUGUAA | 0.0569 ± 0.016 | 0.00775 ± 0.0023
UCGACCUACAGCUUGGUUAGUAUUUACAAA | 0.0826 ± 0.02 | 
UCGACCUACAGCUUGCAUAGUAUAUUAGUUA | 1.25 ± 0.049 | 0.0248 ± 0.0063
UCCUGGAACAGCUUGGUAAGUAUUUAGUUA | 0.00797 ± 0.0031 | 
UCCACGUACAGCUUGCAUAGUAUUUAGUUA | 1.35 ± 0.047 | 0.0658 ± 0.0097
UGGUCCUACAGCUUGCAAAGUAUUUAGUUA | 1.13 ± 0.04 | 0.0413 ± 0.0067
AGCACGUACAGCUUGCAUAGUAUUUAGUUA | 1.28 ± 0.043 | 0.064 ± 0.011
AGGACCUACAGCUUGCUUAGUAUUUAGUAA | 0.862 ± 0.079 | 0.0262 ± 0.0068
UCCUGGAUCAGCUUGCAUUGUUUUUAGUUA | 0.0337 ± 0.0067 | 0.00759 ± 0.0022
UCCUGCUACUGCUUGCUUAGUAUUUAGUUA | 0.49 ± 0.039 | 0.0208 ± 0.003
AGGACCGACAGCUUGCAUAGUAUUUAGUUA | 1.21 ± 0.058 | 0.0903 ± 0.017

Sequence | pre-steady-state target cleavage rate [1] | pre-steady-state target cleavage rate [2]
AGGAACCUACAGCUUGCAUAGUAUUUAGUUA | 1.23 ± 0.059 | 0.0809 ± 0.014
UGGCCCUACAGCUUGCAUAGUAUUUAGUUA | 1.39 ± 0.11 | 0.0833 ± 0.015
UCCUCCUACAGCAUGGAUAGUAUUUAGUUA | 1.38 ± 0.067 | 0.0219 ± 0.0037
UCGACCUACAGCCUGCAUAGUAUUUAGUUA | 1.41 ± 0.038 | 0.0857 ± 0.015
UCCACCUACAGCUUGCAAUCUAUUUAGUUA | 0.194 ± 0.018 | 
UCCACGUACAGCUUGCAUAGAAUUUAGUUA | 0.412 ± 0.022 | 0.0297 ± 0.0084
UGGACCUACAGCUUGCUAUAGUAUUUAGUUA | 0.0205 ± 0.0066 | 
UCCUGCUACAGCUAGCAUAGUAUUUACAAA | 0.234 ± 0.049 | 
UCCUGGAUGAGCAAGCAUAGUAUUUAGUAA | 0.0379 ± 0.01 | 
AGGACCUACAGCUAGCAUAGUAAUUAGUUA | 0.745 ± 0.06 | 0.0091 ± 0.0021
UGGACCUUCAGCUUGCAUAGUAUUUAGUAA | 1.07 ± 0.064 | 0.0524 ± 0.011
UGGACCAACAGCUUGCAUAGUAUUUAGAUA | 0.428 ± 0.022 | 0.0582 ± 0.014
UCCUGGAUGAGGUUGCAUAGUAUUUAGUUA | 0.274 ± 0.022 | 0.00581 ± 0.0018
UCCUGGAACAGCUUCCAUAGUAUUAAGUUA | 0.0095 ± 0.0047 | 
AGGACCUACUGCUUGCAUAGUAUUUAGUAA | 0.861 ± 0.077 | 0.0651 ± 0.012
UCCACCUACAGCUUGCAUAGUAUUCUAGUUA | 0.633 ± 0.067 | 0.0214 ± 0.0052
UGGAUCUACAGCUUGCAUAGUAUUUAGUUA | 1.57 ± 0.062 | 0.0958 ± 0.019
UGGACCUACAGCUUGCAUAGUAUUUAGUCA | 0.934 ± 0.05 | 0.0559 ± 0.011
UCCUCCUACAGCUUGCAUAGUUAUUAGAAA | 0.0862 ± 0.022 | 
UCCUGGUACUCGUUGCAUAGUAUUUAGUAA | 0.0165 ± 0.0088 | 
